The results in this text go back to PubChem BioAssay (NCATS).

Each structure is given as a SMILES string. Values joined by “and” are separate entries in the source; they are usually repeats but may differ in a detail not shown here. Identical values can stand only once. Inconclusive results are not listed. Active and inactive are the calls of the source. Unless noted, calls follow the shape of the dose curve; as a rule, active = well fitted curve in the direction sought with a large enough effect; inconclusive = small, poorly fitted or top-dose-only effect, or another doubt; inactive = no such curve, though single readings can be large; an effect the other way counts as inactive or inconclusive.

The target of assay [1] is Catechol O-methyltransferase (Homo sapiens) (UniProt P21964). Nature of the assay: Confirmatory Screen for Target Class Profiling of Small Molecule Inhibitors of Methyltransferases (AID 1745852; calls by dose curve; also: potency is read from the fitted curve at half-maximal effect; as to activity change, negative = inhibition: % is scaled to controls: 0 for no effect and ±100 for the full control effect). To be noted: MTase-Glo luminescence, SAH detection, recombinant enzyme; measured here: COMT max response; stronger effect = lower value.
Chain of Catechol O-methyltransferase (Homo sapiens) (P21964 whole entry, looked up): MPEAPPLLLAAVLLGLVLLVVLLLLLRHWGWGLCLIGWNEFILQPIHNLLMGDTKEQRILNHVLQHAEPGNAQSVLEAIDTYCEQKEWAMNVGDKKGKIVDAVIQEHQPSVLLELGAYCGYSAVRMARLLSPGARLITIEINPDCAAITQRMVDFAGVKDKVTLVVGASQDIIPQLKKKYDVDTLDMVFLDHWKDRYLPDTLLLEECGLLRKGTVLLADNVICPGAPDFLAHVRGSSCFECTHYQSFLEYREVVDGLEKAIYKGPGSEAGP
Assay [2] concerns the target Guanidinoacetate N-methyltransferase (Homo sapiens) (UniProt Q14353). The assay is described as above. To be noted: MTase-Glo luminescence, SAH detection, recombinant enzyme.
For assay [3], the target named is Nicotinamide N-methyltransferase (Homo sapiens) (UniProt P40261). Described as above. To be noted: MTase-Glo luminescence, SAH detection, recombinant enzyme; measured here: NNMT max response; stronger effect = lower value.
Chain of Nicotinamide N-methyltransferase (Homo sapiens) (P40261 whole entry, looked up): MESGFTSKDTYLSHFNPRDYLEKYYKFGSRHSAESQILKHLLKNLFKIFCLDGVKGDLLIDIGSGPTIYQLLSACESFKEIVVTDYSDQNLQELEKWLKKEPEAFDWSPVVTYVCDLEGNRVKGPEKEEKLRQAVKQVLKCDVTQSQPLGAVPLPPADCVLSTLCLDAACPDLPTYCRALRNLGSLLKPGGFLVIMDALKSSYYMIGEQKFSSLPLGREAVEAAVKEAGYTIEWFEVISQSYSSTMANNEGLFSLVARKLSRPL
For assay [4], the target named is Phenylethanolamine N-methyltransferase (Homo sapiens) (UniProt P11086). Described as above. Particulars: MTase-Glo luminescence, SAH detection, recombinant enzyme; measured here: PNMT max response; stronger effect = lower value.
Chain of Phenylethanolamine N-methyltransferase (Homo sapiens) (P11086 whole entry, looked up): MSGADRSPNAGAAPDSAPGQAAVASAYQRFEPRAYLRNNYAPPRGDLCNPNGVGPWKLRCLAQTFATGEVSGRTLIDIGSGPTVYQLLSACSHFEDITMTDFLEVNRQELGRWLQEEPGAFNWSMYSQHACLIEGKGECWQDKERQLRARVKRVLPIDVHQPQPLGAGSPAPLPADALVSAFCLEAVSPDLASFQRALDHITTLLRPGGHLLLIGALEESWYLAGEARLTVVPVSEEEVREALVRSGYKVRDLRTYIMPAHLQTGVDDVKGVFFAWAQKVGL
Assay [5] has as its target Glutathione peroxidase 1 (Homo sapiens) (UniProt P07203). Nature of the assay: Primary qHTS Assay for Inhibitors of Recombinant Selenoprotein Glutathione Peroxidase 1 (GPX1) (AID 1845191). Also: nearly all actives have a fitted effect of over 65% in size. Particulars: recombinant GPX1, GR-coupled NADPH fluorescence, 15 min; series mostly up to 48.8 µM. Put shortly:
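10 nM GPX1 + cpd, 30 min RT; start w/ 1 mM GSH, 0.5 mM cumene hydroperoxide, 0.5 mM NADPH, 100 nM GR, 0.01% BSA; buffer 50 mM Tris-HCl pH 7.5, 2 mM EDTA, 150 mM NaCl; Fl 340/450, 0 & 15 min.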

Assay [6] deals with Phospholipid hydroperoxide glutathione peroxidase GPX4 (Homo sapiens) (UniProt P36969). The experiment in a line: Primary qHTS Assay for Inhibitors of Recombinant Selenoprotein Glutathione Peroxidase 4 (GPX4) (AID 1845192). Also: nearly all actives have a fitted effect of over 65% in size. As to activity change, negative = inhibition: % is scaled to controls: 0 for no effect and ±100 for the full control effect. Particulars: recombinant GPX4, GR-coupled NADPH fluorescence, 15 min; series mostly up to 50 µM. Put shortly:
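NADPH consumption, followed by fluorescence at 340/450 nm between 0 and 15 min, reports GPX4 activity via coupled glutathione reductase (100 nM). Enzyme 200 nM was pre-exposed to compound 30 min; 0.5 mM cumene hydroperoxide and 1 mM GSH served as substrates.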

Assay [7] deals with Luciferin 4-monooxygenase (Photinus pyralis) (UniProt P08659). The experiment in a line: Primary firefly luciferase (FLuc) qHTS assay for identification of artifact compounds. (AID 1845220). Also: nearly all actives have a fitted effect of over 60% in size.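 As to activity change, negative = inhibition: plate controls were DMSO vehicle for no effect and no enzyme for full effect.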 Particulars: purified firefly luciferase, luminescence, 5 min; series mostly up to 54.1 µM. In short, it runs like this: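 Cell-free, 1536-well qHTS. Buffer pH 7.6 with 0.01% Tween-20 and 0.05% BSA; 10 uM D-luciferin, 10 uM ATP; 10 nM P. pyralis luciferase; luminescence after 5 min.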

The nature of assay [8]: Primary fluorescence-based thiol-reactive (MSTI) qHTS assay for identification of artifact compounds. (AID 1845221). Also: nearly all actives have a fitted effect of over 65% in size. Also: potency is read from the fitted curve at half-maximal effect. Particulars: MSTI thiol-reactivity probe, 1 h; series mostly up to 53.8 µM. Put shortly:
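MSTI probe at 4 uM final in 2% DMSO/PBS pH 7.4; compounds, 1 h at room temperature in dark. Fluorescence Ex/Em 525/598 nm, normalised to Acetyl-MSTI and MSTI, fitted to 4-parameter Hill.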

A short description of assay [9]: Primary redox qHTS assay for identification of artifact compounds. (AID 1845223). To be noted: Amplex Red/HRP redox cycling with DTT, fluorescence; series mostly up to 53.8 µM. In short, it runs like this:
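Amplex Red (25 uM) and HRP (250 mU/mL) in HBSS, with compounds for 15 min, then 250 uM DTT for 30 min, room temperature, dark. Fluorescence 525/598 nm read; normalized to DMSO and 10 uM DA3003; Hill fit.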

Assay [10] in a line: Quantitative High-Throughput drug screen in 47 multiple myeloma cell lines against the NCATS MIPE library collection: FR4_PLB cell viability assay (AID 1918924; also: nearly all actives have a fitted effect of over 35% in size; also: potency is read from the fitted curve at half-maximal effect). Particulars: FR4_PLB myeloma cells viability, CellTiter-Glo ATP, 48 h; series mostly up to 45.8 µM. In short, it runs like this:
(§1)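 Primary qHTS used for cherry-picking: cells at 500/well, library compounds for 48 h (37C, 5% CO2), luminescent ATP assay.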

Assay [11] can be described thus: Quantitative High-Throughput drug screen in 47 multiple myeloma cell lines against the NCATS MIPE library collection: Delta47_JCRB cell viability assay (AID 1918925; also: nearly all actives have a fitted effect of over 45% in size; also: potency is read from the fitted curve at half-maximal effect). Particulars: Delta47 myeloma viability, CellTiter-Glo ATP, 48 h; series mostly up to 45.8 µM. In short, it runs like this:
(§2)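 CellTiter-Glo luminescence (ATP) after 48 h compound exposure, 37C/5% CO2; 500 cells/well; MIPE 4.0 approved/investigational drugs pinned in; DMSO = 100%, media only = 0% viability.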

Assay [12] can be described thus: Quantitative High-Throughput drug screen in 47 multiple myeloma cell lines against the NCATS MIPE library collection: EJM_DSMZ cell viability assay (AID 1918926; also: nearly all actives have a fitted effect of over 30% in size; also: potency is read from the fitted curve at half-maximal effect). To be noted: EJM myeloma cell viability, CellTiter-Glo ATP, 48 h; series mostly up to 45.8 µM. Put shortly:
as §2

The nature of assay [13]: Quantitative High-Throughput drug screen in 47 multiple myeloma cell lines against the NCATS MIPE library collection: AMO1_DSMZ cell viability assay (AID 1918927; also: potency is read from the fitted curve at half-maximal effect; nearly all actives have a fitted effect of over 30% in size). Particulars: AMO1 myeloma cells viability, CellTiter-Glo ATP luminescence, 48 h; series mostly up to 45.8 µM. In short, it runs like this: as §2
A short description of assay [14]: Quantitative High-Throughput drug screen in 47 multiple myeloma cell lines against the NCATS MIPE library collection: ARP1_JJKsccF8 cell viability assay (AID 1918928; also: nearly all actives have a fitted effect of over 40% in size; also: potency is read from the fitted curve at half-maximal effect). To be noted: ARP1 myeloma cells viability, CellTiter-Glo ATP, 48 h; series mostly up to 45.8 µM. In short, it runs like this: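 Myeloma cells at 500 per well in 1536-well format treated with MIPE 4.0 library by pin transfer for 48 h at 37C, 5% CO2. Viability from ATP luminescence (CellTiter-Glo), normalized to DMSO (100%) and media-only (0%) wells.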

Assay [15] is described as follows: Quantitative High-Throughput drug screen in 47 multiple myeloma cell lines against the NCATS MIPE library collection: ARD_JJKsccE7 cell viability assay (AID 1918929; also: potency is read from the fitted curve at half-maximal effect). To be noted: ARD myeloma cell line viability, CellTiter-Glo, 48 h; series mostly up to 45.8 µM. In short, it runs like this: as §2
A short description of assay [16]: Quantitative High-Throughput drug screen in 47 multiple myeloma cell lines against the NCATS MIPE library collection: Karpas620_DSMZ cell viability assay (AID 1918959). Also: nearly all actives have a fitted effect of over 30% in size. Also: potency is read from the fitted curve at half-maximal effect. Particulars: Karpas620 myeloma viability, CellTiter-Glo ATP luminescence, 48 h; series mostly up to 45.8 µM. Put shortly:
as §1

Assay [17] in a line: NCATS anti-infectives library activity on HEK293 viability as a counter-qHTS vs the C. elegans viability qHTS (AID 1745854).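 Also: HEK293 cells exposed to compounds for 24 hr before the viability read; % is scaled to controls: 0 for no effect and ±100 for the full control effect.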 Particulars: HEK293 viability counter-screen; series mostly up to 41.8 µM. In short, it runs like this: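 Cytotoxicity in human HEK293 cells is measured by ATP-dependent CellTiter-Glo luminescence following a 24 hr incubation with titrated library compounds at 37C. Top final concentration is 41.7 uM.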

Assay [18] has as its system Nanoluciferase (engineered Oplophorus gracilirostris luciferase). The experiment in a line: Primary Nanoluciferase (NLuc) qHTS assay for identification of artifact compounds. (AID 1845222).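 Also: 0% = DMSO and -100% = no enzyme.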 To be noted: NLuc-conditioned medium, Nano-Glo luminescence, 5 min; series mostly up to 54.1 µM. Put shortly: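 Compounds are pinned into diluted (1:55) conditioned medium of NLuc-expressing S16 cells and held 15 min at room temperature protected from light. Nano-Glo substrate follows, and luminescence is read 5 min later.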

Where [19] appears, read: activity change, negative = inhibition: at 57.3 µM (top of the series) unless noted.

Chain of Phospholipid hydroperoxide glutathione peroxidase GPX4 (Homo sapiens) (P36969 whole entry, looked up): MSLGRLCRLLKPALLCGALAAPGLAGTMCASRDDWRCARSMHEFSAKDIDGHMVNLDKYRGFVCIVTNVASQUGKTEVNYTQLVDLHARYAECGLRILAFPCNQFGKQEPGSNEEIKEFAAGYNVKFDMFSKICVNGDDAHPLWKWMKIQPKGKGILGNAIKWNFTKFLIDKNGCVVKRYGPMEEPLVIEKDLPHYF
Chain of Glutathione peroxidase 1 (Homo sapiens) (P07203 whole entry, looked up): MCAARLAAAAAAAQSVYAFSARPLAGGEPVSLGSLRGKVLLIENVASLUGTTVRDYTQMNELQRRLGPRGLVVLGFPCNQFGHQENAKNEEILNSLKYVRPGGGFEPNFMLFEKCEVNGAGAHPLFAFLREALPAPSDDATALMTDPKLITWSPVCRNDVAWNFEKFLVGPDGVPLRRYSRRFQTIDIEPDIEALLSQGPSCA

As for `Cc1ccc(C(N)=O)cc1Nc1nccc(-c2cn(C(C)C)c3cnccc23)n1`, the activity in assay [1] is -56.6%; in assay [3] it was -53.8%; in assay [4] it was -56%. The Potency in [2] (setting [19]) was 27.1 µM (active); in assay [10], 9.35 µM (active); in assay [11], 3.32 µM (active); in assay [12], 7.43 µM (active); in assay [13], 2.64 µM (active); in [14] it was 6.62 µM (active). The Potency in assay [15] was 3.72 µM (active); in [16] it was 6.62 µM (active). The Potency entry in assay [5], in [6], in assay [7], in assay [8] and in assay [9] was “inactive” each time.
Turning to `COc1ccc(-n2nc(C(N)=O)c3c2C(=O)N(c2ccc(N4CCCCC4=O)cc2)CC3)cc1`, the Potency entry in assay [17], in assay [5], in assay [6], in [7], in assay [8] and in [18] was “inactive” throughout. Further, the Potency result in assay [9], in assay [10], in assay [11], in assay [12], in assay [14] and in assay [15] was “inactive” throughout. For the same compound, in assay [16], the Potency entry is “inactive”.
`Nc1nc(NCCNc2ncc(-n3ccnc3)c(-c3ccc(Cl)cc3Cl)n2)ccc1[N+](=O)[O-]`: the activity is -0.828% in assay [1], -47.1% in assay [3] and -4.53% in [4]. For the same compound, the activity change, negative = inhibition in assay [2] (setting [19]) was determined as 0%. For the same compound, the Potency entry in [5], in assay [6], in [7], in assay [8] and in assay [9] was “inactive” each time. Also, the Potency was 13.2 µM (active) in [10]; 1.48 µM (active) in assay [11]; 16.6 µM (active) in [12]; 11.8 µM (active) in assay [14]; 6.62 µM (active) in [15].
Consider `CCn1cc(-c2ccnc3[nH]c(-c4cccc(CN(C)C)c4)cc23)c(-c2ccc(NC(=O)N(C)C)cc2)n1`, for which the activity in assay [1] was -5.39% and -8.37%; in [3], -7.11% and -33%; in assay [4] it was -1.24% and -20%. Besides, the activity change, negative = inhibition in [2] (at 29.8 µM (top of the series)) was 2.9%; in assay [2] (at 57.3 µM (top of the series)) it was -1.45%. The Potency result in assay [5], in [6], in [7], in [8], in assay [18] and in assay [9] was “inactive” each time. Also, the Potency is 20.9 µM (active) in assay [10]; 3.32 µM (active) in [11]; 5.26 µM (active) in assay [13]; 5.9 µM (active) in assay [14]; 8.33 µM (active) in [15]; 20.9 µM (active) in assay [16].
`Cc1cc(Nc2cc(N3CCN(C)CC3)nc(Sc3ccc(NC(=O)C4CC4)cc3)n2)n[nH]1`: the activity in assay [1] is -3.34%; in [3], -2.46%; in [4] it was -1.21%. Also, the activity change, negative = inhibition in assay [2] (setting [19]) is -2.28%. Moreover, the Potency result in assay [5], in assay [6], in [7], in assay [8] and in assay [18] was “inactive” in each case. The Potency in assay [11] is 3.72 µM (active); in assay [12], 14.8 µM (active); in assay [13], 0.372 µM (active); in assay [14] it was 7.43 µM (active); in [16] it was 0.0332 µM (active).
In the case of `C=CC(=O)Nc1cccc(Oc2nc(Nc3ccc(N4CCN(C)CC4)cc3)ncc2Cl)c1`, the values for the activity in [1], in assay [3] and in assay [4] were -18%, -51.9% and -14.3%, respectively. The Potency in [2] (setting [19]) was 27.1 µM (active); in assay [8] it was 1.89 µM (active); in assay [11], 1.87 µM (active); in [13], 5.26 µM (active); in [14] it was 13.2 µM (active); in assay [15], 16.6 µM (active). The Potency in assay [16] is 5.26 µM (active). The Potency result in assay [5], in [6], in [7], in assay [18] and in assay [9] was “inactive” in each case.
